This is a sample that favours compounds with a hit; in the whole collection about 4.1% have one here.
ALR H2O2 inh = blocks human ALR sulfhydryl oxidase activity; P55789; purified ALR, DTT oxidation, H2O2 HRP-luminol luminescence; inhibition, % (concentration not given with the values); 290,000 tested, 3.8% active;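 active means mean replicate inhibition above about 79%, with every replicate also reaching it, limit read from the data; inconclusive means only one of the two criteria met; inactive means mean below limit and not every replicate reaching it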
Target sequence (P55789 whole entry, looked up): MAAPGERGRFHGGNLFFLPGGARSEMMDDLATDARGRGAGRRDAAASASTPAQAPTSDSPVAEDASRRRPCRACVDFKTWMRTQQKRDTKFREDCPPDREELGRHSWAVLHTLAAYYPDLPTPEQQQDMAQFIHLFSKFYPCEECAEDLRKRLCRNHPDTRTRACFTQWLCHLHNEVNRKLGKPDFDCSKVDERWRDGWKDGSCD
NSD2 HMT inh = NSD2 (human) methyltransferase inhibition; inhibition, % at 12.5 µM; NSD2 peptide methylation, AlphaScreen, 120 min; AID 743445; 310,000 tested, 0.54% active; in the data active means inhibition above about 50%
HIV Env fusion = HIV envelope-mediated fusion inhibition; HeLa-JRFL Env/CEM21 cell fusion, luciferase; inhibition, % at 12.3 µM; 360,000 tested, 1.1% active;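 active means mean replicate inhibition score of at least 50 and every replicate individually at or above 50; inconclusive means only one of the two criteria met; inactive means mean below 50 and not all replicates reaching 50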;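 further: 0% = plate neutral controls and 100% = maraviroc near 300 nM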
CFTR F508del cor = CFTR F508del correction in bronchial cells; activity (quench increase), % at 7.58 µM; CFBE cells, YFP halide quenching; stimulated with forskolin plus potentiator P3; % fluorescence drop versus neutral controls; 350,000 tested, 0.36% active;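 active means mean added fluorescence quench of at least 8% versus neutral control, with both replicates also reaching 8%; inconclusive means only one of the mean or replicate conditions met; inactive means mean below 8% and not both replicates reaching 8%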;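 further: cells transiently co-express mutant CFTR-F508del with the halide-sensitive YFP; corrector assay measuring rescue of mutant channel to the surface after 24 h compound exposure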
PglD inh = inhibitors of Campylobacter jejuni PglD acetyltransferase; purified PglD enzyme, DTNB colorimetric CoA detection; inhibition, % at 12.5 µM; 360,000 tested, 0.098% active; in the data active means inhibition above about 16%, passing the limit was not always enough; inconclusive means no clear call, values can overlap the other calls
CASP6 VEID inh = caspase-6 (human) enzyme inhibition; inhibition, % at 12.5 µM; AID 686996; 350,000 tested, 0.53% active; purified caspase-6, Z-VEID-R110 cleavage fluorescence;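 active means mean inhibition across replicates at least about 35%, with every replicate also reaching that limit, limit read from the data; inconclusive means only one of the two criteria met; inactive means neither criterion met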;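 further: 0% = median of neutral control wells and 100% = no fluorescence left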
Target sequence (P55212 24-179 limits assumed): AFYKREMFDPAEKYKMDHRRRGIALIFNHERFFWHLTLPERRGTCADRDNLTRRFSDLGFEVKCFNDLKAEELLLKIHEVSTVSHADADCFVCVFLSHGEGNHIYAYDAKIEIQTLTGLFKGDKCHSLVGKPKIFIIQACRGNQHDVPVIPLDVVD
Target sequence (P55212 194-293 limits assumed): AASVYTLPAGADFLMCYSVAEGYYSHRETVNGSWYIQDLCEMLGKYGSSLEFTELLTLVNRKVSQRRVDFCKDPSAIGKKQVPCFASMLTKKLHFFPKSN
An asterisk follows results filed as active; ? = inconclusive; . = no result given; [ ] = remark or other dose.

SMILES	ALR H2O2 inh	NSD2 HMT inh	HIV Env fusion	CFTR F508del cor	PglD inh	CASP6 VEID inh
COc1ccccc1S(=O)(=O)N[C@H]1C=C[C@@H](CC(=O)NCc2cccc(F)c2)O[C@H]1CO	.	.	-2[16.7 µM]	1	3	1
Cc1ccccc1S(=O)(=O)NCC[C@H]1CC[C@H](NC(=O)C2CC2)[C@@H](CO)O1	.	.	3[16.7 µM]	-1	-3	-6
O=C(Nc1ccc(S(=O)(=O)Nc2nccs2)cc1)C1CC(=O)N(c2ccc(Cl)cc2)C1 (stereo not given)	-7	2	-43	-1	-4	-1
O=C(OCC(=O)N1CCCCC1)c1cc2ccccc2cc1O	-16	0	.	.	1	.
C[C@H]1CCCCO[C@H](CN(C)S(=O)(=O)c2ccc(Cl)cc2)[C@@H](C)CN([C@@H](C)CO)C(=O)c2cc(NS(=O)(=O)c3cn(C)cn3)ccc2O1	.	.	1[16.7 µM]	4	5	3
Cn1c(SCC(=O)c2ccccc2)ncc(C(=O)Nc2ccccc2)c1=O	98*	-2	-16	-2	0	-10
Cc1cc(C(=O)N/N=C/c2cc([N+](=O)[O-])ccc2O)c2ccccc2n1	-1	-1	.	.	.	.
O=C(C[C@@H]1C=C[C@@H](NC(=O)CN2CCOCC2)[C@H](CO)O1)NC1CCC1	.	.	1[16.7 µM]	1	4	-1
CCCNC(=O)N1CC2(CN(C)C2)c2c([nH]c3cc(OC)ccc23)[C@@H]1CO	.	.	.	-3	.	.
CO[C@@H]1CN(C)C(=O)c2cc(NC(=O)C3CCC3)ccc2OC[C@@H](C)N(C)C[C@@H]1C	.	.	17[16.7 µM]	-1	2	.
CC1Cc2nc(SCC(=O)N3CCN(c4ccccc4)CC3)n(C)c(=O)c2S1 (stereo not given)	98*	.	15	-2	3	1
CC(=O)c1cccc(NC(=O)Nc2cnn(Cc3ccc(Cl)cc3Cl)c2)c1	-4	-1	64*	.	2	.
Cc1ccc(NC(=O)[C@@H]2CCCN2S(=O)(=O)c2ccccc2C(F)(F)F)cc1S(=O)(=O)N1CCOCC1	-8	-2	57*	.	.	.
CCN(CC)S(=O)(=O)c1cc([N+](=O)[O-])ccc1NNC(=O)Nc1ccc(F)cc1	-3	3	57*	.	-2	.
O=C(O)C[C@H]1C=C[C@H](NC(=O)c2ccccc2F)[C@H](CO)O1	.	.	-3[16.7 µM]	-1	.	.
CCOC1=C2[C@H](c3ccccc3)N(S(=O)(=O)c3ccc(C)cc3)[C@H](C(C)C)[C@H]2C(C#N)(C#N)C(C#N)(C#N)C1	.	.	107*	1	.	-3
C[C@H]1CN([C@@H](C)CO)C(=O)Cc2cc(NC(=O)CCC(F)(F)F)ccc2O[C@@H]1CN(C)C	.	.	.	-1	2	1
O=C(NCc1ccccc1)c1ccc2nc(-c3ccco3)c(-c3ccco3)nc2c1	-25	.	-124	.	-7	.
CCCOc1ccccc1N1C(=O)CC(N(O)c2ccccc2)C1=O (stereo not given)	97*	3	7	1	.	-2
Cc1c(NS(=O)(=O)c2ccc3c(c2)OCCO3)cccc1-c1nc2cccnc2s1	.	.	44*	-4	1	1
COc1ccc(C(=O)COC(=O)c2ccc(OC)c(OC)c2)cc1OC	28	-1	.	.	-2	-1
COC(=O)c1c(C(=O)OC)c(-c2ccc(Cl)c(Cl)c2)n2c1CCC2	-11	5	.	-1	.	3
COc1cccc(NS(=O)(=O)c2ccc3c(c2)NC(=O)CC(=O)N3)c1	-1	-1	-8	-1	-3	99*
COc1cccc(CNC(=O)c2ccc(C3SCCS3)cc2)c1	91*	0	-20	-3	-5	-6
Cc1ccc(C(=O)NCCSCc2ccc(Cl)cc2Cl)cc1[N+](=O)[O-]	89*	-6	9	.	.	-6
SMILES	ALR H2O2 inh	NSD2 HMT inh	HIV Env fusion	CFTR F508del cor	PglD inh	CASP6 VEID inh
COC(=O)[C@H]1[C@H](CO)[C@H]2Cn3c(cccc3=O)[C@H]2N1C(=O)C1CCCC1	.	.	.	2	.	0
CCC(=O)N1C[C@H](O)COC[C@@H]2O[C@@H](CC(=O)NCC3CCCCC3)CC[C@H]21	.	.	-13[16.7 µM]	-2	14	4
N#C/C(=N\Nc1ccc(F)cc1)C(=O)C1CC1	98*	-1	4	-2	1	0
C[C@@H]1CN([C@H](C)CO)C(=O)c2cc(NC(=O)CCC(F)(F)F)ccc2O[C@@H](C)CCCCO[C@H]1CN(C)C(=O)C1CCCCC1	.	.	-4[16.7 µM]	0	-1	-1
C[C@@H]1CCCCO[C@@H](CN(C)S(=O)(=O)c2cn(C)cn2)[C@H](C)CN([C@H](C)CO)C(=O)c2cc(NS(=O)(=O)c3cccs3)ccc2O1	.	.	3[16.7 µM]	1	0	-1
O=C1C(Cl)=C(NCc2cccnc2)C(=O)c2ccccc21	-22	48	-8	-6	-3	87*
Cc1ccc(S(=O)(=O)N(C)C[C@H]2Oc3cc(C#Cc4ccccc4)ccc3S(=O)(=O)N([C@@H](C)CO)C[C@H]2C)cc1	.	.	-73[16.7 µM]	.	-1	2
COc1ccc(N2CCN(C(CNC(=O)C(C)C)c3ccc4c(c3)OCO4)CC2)cc1 (stereo not given)	86*	0	-17	-3	1	5
CC(=O)NC[C@@H]1[C@@H](c2ccc(C3=CCCCC3)cc2)[C@@H](CO)N1C(=O)C1CCC1	.	.	.	2	.	4
COc1ccc(S(=O)(=O)Nc2ccc3c(c2)C(=O)N([C@@H](C)CO)C[C@H](C)[C@H](CN(C)S(=O)(=O)c2ccccc2)OCCCC[C@H](C)O3)cc1	.	.	.	-1	.	2
O=C1C2=C(c3ccccc31)[N+](=O)[C@@H]1CCCC[C@@H]1N2[O-]	.	27	.	0	-3	63*
CO[C@@H]1CN(C)C(=O)c2cc(NC(=O)C3CC3)ccc2OC[C@H](C)N(CCC(F)(F)F)C[C@H]1C	.	.	2[16.7 µM]	1	2	1
C[C@H](CO)N1C[C@H](C)[C@H](CN(C)S(=O)(=O)c2ccccc2)Oc2ccc(NS(=O)(=O)c3ccc(F)cc3)cc2CC1=O	.	.	58*[16.7 µM]	-1	-2	-2
Cn1c(=NC(=O)CS(=O)(=O)c2ccccc2)sc2cc(F)ccc21	.	0	1	-2	-1	0
C[C@@H]1CN([C@H](C)CO)C(=O)c2cc(-c3ccc(F)cc3)cnc2O[C@@H]1CN(C)C(=O)NC1CCCC1	.	.	-12[16.7 µM]	3	2	3
CC1OC(OC2C(Oc3c(-c4ccc(O)cc4)oc4cc(O)cc(O)c4c3=O)OC(COC3O[C@@H](C)[C@H](O)[C@@H](O)C3O)C(O)C2O)C(O)C(O)C1O (stereo not given in full)	6	.	.	0	0	0
COc1ccc(S(=O)(=O)Nc2ccc(O)c3ccccc23)cc1	89*	4	?	.	0	.
O=C(CCc1ccc(O)c(O)c1)NNC(=S)Nc1ccc(Br)cc1Cl	99*	14	20	-1	2	28
CCOc1ccc(/C=C2/SC(=S)N(C(C(=O)O)c3ccccc3)C2=O)cc1OCC (stereo not given)	.	24	12	.	.	19

Source: PubChem (Broad Institute)
